Laboratory results as given in PubChem BioAssay AID651658 (Broad Institute, 2012).
Where “and” joins values, the source holds several entries; their conditions need not be identical. Identical values can stand only once. The whole screen tested about 340,000 compounds, of which about 5,100 (1.5%) were called active.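 Rule for the calls: active = mean Tm shift, scaled 0 neutral to 100 positive control, at about 1.3% or above, every replicate too (limit read from the data); inconclusive = no clear call, values can overlap the other calls; inactive = the rest.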 Many of the other results were omitted from the sample, so actives are more common in it than they were.

The compounds below were run against Fibroblast growth factor 22 (Homo sapiens) (UniProt Q9HCT0) (assay: binders of human FGF22 protein, primary screen, FGF22 synaptogenesis inhibitor project, biophysical, thermal shift, single point (AID 651658)). Conditions: recombinant FGF22 thermal shift, SYPRO orange fluorescence; at 9.99 µM; stronger effect = higher value; percent of sucrose octasulfate shift, DMSO zero.
Chain of Fibroblast growth factor 22 (Homo sapiens) (Q9HCT0 whole entry, looked up): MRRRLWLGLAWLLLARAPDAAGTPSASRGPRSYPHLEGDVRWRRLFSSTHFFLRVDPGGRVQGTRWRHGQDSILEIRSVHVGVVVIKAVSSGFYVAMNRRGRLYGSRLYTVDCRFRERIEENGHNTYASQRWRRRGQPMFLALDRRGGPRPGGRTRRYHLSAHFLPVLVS

SMILES	activity (Tm shift, normalised)
CN(C)C(=O)C[C@@H]1CC[C@H](NC(=O)NC2CCCC2)[C@H](CO)O1	-0.148% (inactive)
Cn1c(=O)n(C)c2cc(NS(=O)(=O)c3ccc(F)cc3)ccc21	43.1% (active)
CO[C@@H]1CN(C)C(=O)c2ccc(NC(=O)NC(C)C)cc2OC[C@H](C)N(Cc2ccc(-c3ccccn3)cc2)C[C@H]1C	0.425% (inactive)
Cc1cnc(C(=O)OCC(=O)NCCCc2ccccc2)cn1	0.133% (inactive)
CC(=O)N1c2ccc(S(=O)(=O)N3CCC(C(=O)NCc4ccc(F)cc4)CC3)cc2CC1C (centres undefined)	1.48% (active)
Cc1ccccc1-c1ccc2c(c1)O[C@H](CN(C)C)[C@H](C)CN([C@@H](C)CO)S2(=O)=O	0.074% (inactive)
CNC[C@H]1Oc2ccc(NC(=O)C3CCCCC3)cc2C(=O)N([C@H](C)CO)C[C@@H]1C	-0.27% (inactive)
Cn1cc(C(=O)c2ccc(Cl)cc2Cl)cc1C(=O)NN	-0.308% (inactive)
CO[C@H]1CN(C)C(=O)c2ccc(NC(=O)c3ccno3)cc2OC[C@@H](C)N(S(C)(=O)=O)C[C@H]1C	0.142% (inactive)
C[C@@H]1CN([C@H](C)CO)C(=O)c2cc(N(C)C)ccc2O[C@@H]1CN(C)S(C)(=O)=O	-0.284% (inactive)
Cc1ccc(C(=O)NNC(=O)c2ccc3c(c2)OCCO3)cc1	-0.233% (inactive)
O=C(C[C@H]1C[C@H]2c3cc(NC(=O)C4CCOCC4)ccc3O[C@H]2[C@@H](CO)O1)NCCN1CCCCC1	0.018% (inactive)
C[C@H]1CN([C@@H](C)CO)C(=O)c2cc(NC(=O)Nc3ccccc3)ccc2O[C@H]1CN(C)C(=O)Nc1ccc(F)cc1	0.055% (inactive)
COc1cccc(-c2ccc3c(c2)[C@H]2[C@H](CCN2C(=O)c2ccc(F)cc2)[C@@H](CO)N3)c1	-0.166% (inactive)
Cn1cncc1COC(=O)c1ccc(Cl)cc1	0.094% (inactive)
CCC(=O)N(C)C[C@@H]1Oc2ncc(C#CCc3ccccc3)cc2C(=O)N([C@H](C)CO)C[C@H]1C	-0.313% (inactive)
CCOC(=O)c1c(NC(=S)NC(=O)/C=C/c2cccs2)sc(C)c1C	0.207% (inactive)
Cn1c(=O)c2cc(S(=O)(=O)NCCC(=O)Nc3ccc(F)cc3F)ccc2n(C)c1=O	43.3% (active)
O=C(C[C@H]1C[C@@H]2c3cc(NS(=O)(=O)c4ccc(F)cc4)ccc3O[C@@H]2[C@@H](CO)O1)NCc1cccc(F)c1	-0.007% (inactive)
CO[C@H]1CN(C)C(=O)c2cc(NC(=O)C3CCC3)ccc2OC[C@H](C)N(C)C[C@H]1C	-0.155% (inactive)
CO[C@@H]1CC[C@H]2CCN(C)C(=O)[C@@H](C)CN(C)C(=O)c3cccc(C#N)c3OC[C@@H]1O2	-0.102% (inactive)
O=C(C[C@H]1C[C@@H]2c3cc(NC(=O)c4cccnc4)ccc3O[C@@H]2[C@H](CO)O1)NCc1ccccn1	-0.175% (inactive)
CN1C(=O)c2cc(NC(=O)c3cccc(F)c3)ccc2OC[C@@H]2O[C@H](CC(=O)N3CCc4ccccc4C3)CC[C@@H]21	1.53% (active)
CC(C)NC(=O)N1CC2(C1)[C@H](c1ccccc1)[C@H](CO)N2C(=O)C1CCOCC1	-0.068% (inactive)
C[C@H]1CN([C@@H](C)CO)S(=O)(=O)c2ccc(-c3cccnc3)cc2O[C@H]1CN(C)C(=O)C1CCCCC1	0.041% (inactive)
COc1cccc(S(=O)(=O)N2C[C@H](O)COC[C@H]3O[C@@H](CC(=O)N4CCN(c5ccccc5)CC4)CC[C@@H]32)c1	0.06% (inactive)
COc1ccc(CNC(=O)C2CCN(S(=O)(=O)c3ccc(SC)cc3)CC2)cc1	-0.235% (inactive)

SMILES	activity (Tm shift, normalised)
O=C(c1ccc2c(c1)N(Cc1ccc(F)cc1)C(=O)c1ccccc1S2(=O)=O)N1CCN(c2ccccn2)CC1	44.2% (active)
O=S(=O)(Oc1ccccc1C(=S)N1CCOCC1)c1ccc(Cl)cc1	0% (inactive)
O=c1c2c3c(sc2n(CCN2CCCC2)c(=O)n1Cc1ccccc1)CCCCC3	-0.07% (inactive)
O=C(C[C@H]1C=C[C@H](NC(=O)Nc2cc(F)ccc2F)[C@H](CO)O1)Nc1ccccc1	0.041% (inactive)
COc1ccc(COCC(O)CN2CCC(C(N)=O)CC2)cc1 (centres undefined)	-0.009% (inactive)
CCC(=O)Nc1ccc2c(c1)C(=O)N(C)C[C@H](OC)[C@H](C)CN(C(=O)c1ccccn1)[C@@H](C)CO2	0.116% (inactive)
O=C(Cc1ccncc1)NCC[C@H]1CC[C@H](NC(=O)Nc2cccc(F)c2)[C@H](CO)O1	-0.333% (inactive)
O=C1C=C(c2ccccc2)CCC1	43.9% (active)
CO[C@@H](CN(C)S(=O)(=O)c1ccccc1)[C@@H](C)CN(Cc1ccccc1Cl)[C@H](C)CO	0.183% (inactive)
CC(=O)N1[C@@H](CO)[C@@H](c2ccc(C3=CCCC3)cc2)C12CN(C(=O)C1CC1)C2	-0.078% (inactive)
Cc1ccc(S(=O)(=O)N[C@H]2CC[C@H](CC(=O)O)O[C@H]2CO)cc1	0.52% (inactive)
O=C(c1cnn2ccccc12)N1CCc2ccccc21	-0.357% (inactive)
Oc1ccc(-c2nnc(Nc3ccccc3)c3ccccc23)cc1	0.298% (inactive)
CN(C)C(=O)C[C@H]1CC[C@H](NC(=O)NC2CCCC2)[C@@H](CO)O1	-0.127% (inactive)
COc1ccc2c3c(n(C)c2c1)[C@H](CO)N(C)CC31CCN(C(=O)Nc2cccc(F)c2)CC1	0.13% (inactive)
CCN(CC(=O)NC(=O)NCc1ccccc1)Cc1nc2ccccc2c(=O)[nH]1	43% (active)
O=C(CSc1ccc(-c2ccccc2)nn1)NCC1CCCO1 (centres undefined)	-0.177% (inactive)
CCN1CCN(C(=O)CSc2ccc(C)cc2)CC1	-0.037% (inactive)
C[C@H]1CCCCO[C@@H](CN(C)C(=O)Cc2ccccc2)[C@@H](C)CN([C@@H](C)CO)C(=O)c2cc(NC(=O)c3ccccc3)ccc2O1	-0.058% (inactive)
CCC(=O)N1[C@@H](CO)[C@@H](c2ccccc2)C12CN(C(=O)Cc1ccccc1)C2	-0.201% (inactive)
Cc1ccc(CN2CCN(Cc3ccccc3-c3ccco3)CC2CCO)o1 (centres undefined)	43.4% (active)
Cc1noc(C)c1NC(=O)N[C@H]1C=C[C@@H](CC(=O)Nc2ccccc2)O[C@H]1CO	-0.156% (inactive)
O=C(N[C@H]1CC[C@H](CC(=O)N2CCCCC2)O[C@@H]1CO)c1cccc(F)c1	-0.194% (inactive) and -0.138% (inactive)
CO[C@@H]1CN(C)C(=O)c2cc(NS(=O)(=O)CC(F)(F)F)ccc2OC[C@H](C)N(C)C[C@H]1C	-0.229% (inactive)
CC1(C)CC(=O)C(C2c3ccccc3S(=O)(=O)c3ccccc32)C(=O)C1	42.9% (active)
CCC(=O)N1C[C@@H](C)[C@H](OC)CN(C)C(=O)c2ccc(NC(=O)c3ccc(F)cc3)cc2OC[C@@H]1C	-0.101% (inactive)
COc1ccc(S(=O)(=O)N2CCCCN3[C@H](CO)[C@H](c4ccc(C5=CCCCC5)cc4)[C@@H]3C2)cc1	-0.535% (inactive)

SMILES	activity (Tm shift, normalised)
Cc1ccc(C(=O)Nc2nc3ccc(Cl)cc3s2)o1	0.029% (inactive)
O=C(Nc1ccccc1Cl)NC1(C(=O)N2CCOCC2)CCCCC1	-0.339% (inactive)
C=CCN1C2CCCC1CC(NC(=S)Nc1cccc(OC)c1)C2 (centres undefined)	43.2% (active)
Cc1noc(C)c1NC(=O)N(C)C[C@H]1OCCCC[C@H](C)Oc2ccc(NC(=O)Nc3ccc4c(c3)OCO4)cc2C(=O)N([C@H](C)CO)C[C@@H]1C	-0.482% (inactive)
C/C=C/c1ccc([C@H]2[C@@H](CO)N3CCCCN(C(=O)c4ccc(F)cc4)C[C@@H]23)cc1	-0.174% (inactive)
CS(=O)(=O)N1CC(=O)N2[C@@H](CO)[C@@H](c3ccc(C#CCC4CCCC4)cc3)[C@@H]2C1	-0.002% (inactive)
O=C(NCCc1c[nH]c2ccccc12)c1cc2ccccc2oc1=O	0.185% (inactive)
C[C@@H]1CN([C@H](C)CO)S(=O)(=O)c2ccc(C#CC3(O)CCCC3)cc2O[C@@H]1CN(C)C(=O)c1cccnc1	-0.011% (inactive)
O=[N+]([O-])c1ccc2c(c1)C(O)n1nc(-c3ccccc3)nc1S2 (centres undefined)	0.035% (inactive)
CC(OC(=O)CCCc1c[nH]c2ccccc12)C(=O)Nc1ccc(S(N)(=O)=O)cc1 (centres undefined)	-0.822% (inactive)
O=C(CCl)N(Cc1cccc([N+](=O)[O-])c1)c1cccc(Cl)c1	43.2% (active)
C[C@H](CO)N1C[C@H](C)[C@@H](CN(C)C(=O)C2CCCCC2)Oc2cc(C3=CCCC3)ccc2S1(=O)=O	0.195% (inactive)
Cc1cc(C(=O)COC(=O)C2CC2)c(C)n1-c1ccc(F)cc1	0.711% (inactive)
Cc1cc(C(=O)Nc2ccc3c(c2)C(=O)N(C)[C@H]2CC[C@H](CC(=O)NCC(F)(F)F)O[C@@H]2CO3)no1	-0.217% (inactive)
Cc1ccc(NC(=O)Cn2cnc3c(OCc4ccccc4)ncnc32)cc1C	0.021% (inactive)
COc1ccc2c3c([nH]c2c1)[C@@H](CO)N(C(=O)C1CC1)CC31CCN(Cc2nccs2)CC1	0.119% (inactive)
COC(=O)c1c(C)[nH]c(C)c1-c1ccc([N+](=O)[O-])cc1	0.028% (inactive)
COc1ccc(C(=O)COC(=O)c2c(C)noc2C)cc1Cl	44% (active)
C[C@H](CO)N1C[C@H](C)[C@@H](CN(C)C(=O)C2CCOCC2)Oc2cc(-c3ccc(C(=O)N(C)C)cc3)ccc2S1(=O)=O	-0.068% (inactive)
O=C(Nc1ccccc1)Nc1nc2ccccc2s1	43.2% (active)
O=C(O)c1ccc(/C=N/NC(=S)NCc2ccccc2)cc1	0.16% (inactive)
CC(C)c1ccc(S(=O)(=O)NC2CCCC2)cc1	0.004% (inactive)
CC(C)NC(=O)N1C[C@@H]2[C@H](c3ccccc31)[C@H](CO)N2C(=O)c1ccccn1	16.8% (active)
COc1ccccc1NC(=O)N1[C@H](C#N)[C@H](c2ccccc2)[C@H]1CO	1.69% (active)
COc1cccc(NC(=O)Nc2ccc(F)cc2)c1	45.2% (active)
